Reference: PubChem BioAssay AID492973 (The Scripps Research Institute Molecular Screening Center, 2010)
Activity calls are given as the source filed them.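 How the source made its calls: active means inhibition above 50% of the enzyme in parasite cell lysate; inactive means the rest.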

test: PfM17LAP inhibitors in parasite extract, late-stage follow-up, cell lysate, fluorescence, Plasmodium falciparum lysate, powder samples (AID 492973); conditions: P. falciparum cell lysate, H-Leu-NHMec fluorescence; at 5 µM; hits give high values

Structure (SMILES)	inhibition
COC(=O)c1c(NC(=O)[C@H]2CC=CC[C@H]2C(=O)O)sc(C)c1C	31% (inactive)
COc1ccc(-c2cc(=O)[nH][nH]2)cc1OC	8% (inactive)
CCOC(=O)c1c(-c2ccc(C)cc2)csc1NC(=O)[C@H]1CC=CC[C@H]1C(=O)O	48% (inactive)
O=C(Nc1ccc(Cl)cc1)Nc1cccc(C(=O)O)c1	65% (active)
COc1cc(NC(=O)CSc2nc3ccccc3cc2C)c(C(=O)O)cc1OC	67% (active)
N#Cc1c(NC(=O)[C@@H]2C3C=CC(C3)[C@@H]2C(=O)O)sc2c1CCCCC2 (stereo not given in full)	30% (inactive)
Cc1ccc(Nc2nnc(SCc3cc(=O)n4ccsc4n3)s2)c(C)c1	22% (inactive)
CCOc1ccc(NC(=O)Nc2cccs2)cc1	48% (inactive)
O=C(CSc1nnc(Nc2ccccc2)s1)NN1C(=O)NC2(CCCCC2)C1=O	57% (active)
Cc1cc(C(=O)COC(=O)c2ccc[nH]c2=O)c(C)n1-c1ccc(F)cc1	32% (inactive)
CCc1ccc(NC(=O)[C@H]2CC=CC[C@H]2C(=O)O)cc1	22% (inactive)
COC(=O)c1cccc(NC(=O)CSc2nc(C)cc(=O)[nH]2)c1	26% (inactive)
COc1cc(NC(=O)CSc2nnc3c(C)cc4cc(C)cc(C)c4n23)c(C(=O)O)cc1OC	55% (active)
O=C(O)Cc1ccc(NC(=O)Nc2ccc(Br)cc2)cc1	41% (inactive)
CCN(CC)c1ccc(NC(=O)CSc2nc(C)cc(=O)[nH]2)cc1	52% (active)
COC(=O)c1c(-c2ccco2)csc1NC(=O)[C@H]1CC=CC[C@H]1C(=O)O	51% (active)
O=c1cc(-c2ccc(Cl)c(Cl)c2)[nH][nH]1	13% (inactive)
C=CCn1c(SCC(=O)Nc2cccc3ccccc23)nc(O)c(CC)c1=O	31% (inactive)
CCCCc1c(O)nc(SCC(=O)Nc2ccc3c(c2)CCC3)[nH]c1=O	21% (inactive)
Cc1ccc(-n2c(C)cc(C(=O)COC(=O)c3ccc[nH]c3=O)c2C)cc1C	54% (active)
O=C(CSc1nc(O)cc(=O)n1-c1ccccc1)Nc1ccc2c3c(cccc13)CC2	22% (inactive)
S=c1nc(-c2ccccc2Br)[nH][nH]1	26% (inactive)
COc1ccc(NC(=O)CSc2nc(O)cc(=O)n2C)cc1	29% (inactive)
COc1ccc(-c2cc(=O)[nH][nH]2)cc1	22% (inactive)
S=c1nc(-c2cccc(Cl)c2)[nH][nH]1	22% (inactive)
